Screening data as filed in PubChem BioAssay.
An excerpt weighted towards active compounds, which were near 6% of everything screened.
DRD3 antagonist – antagonists of human D3 dopamine receptor. max response, negative = inhibition, %. P35462. 360,000 compounds, 2.5% hits. D3R cells, DiscoveRx beta-arrestin luminescence, antagonist mode; active compounds read low. AID 652054; in the data active = max response below about -50%; inconclusive = no clear call, values can overlap the other calls; also: % is scaled to controls: 0 for no effect and ±100 for the full control effect
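Cells plated overnight at 1500 cells/well, then exposed to library compounds with dopamine controls for 90 minutes at 37 degrees C. DiscoveRx reagent added for 30–60 minutes at room temperature; luminescence read, quantitative HTS format.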
D1 agonist – activates the human D1 dopamine receptor. HEK293 T-REx D1 cells, calcium flux, agonist mode. 360,000 compounds, 1% hits. activation, % at 2 µM. AID 504660. P21728; in the data active = activation above about 30%; also: 0% is about no effect
Target sequence (P21728 whole entry, looked up): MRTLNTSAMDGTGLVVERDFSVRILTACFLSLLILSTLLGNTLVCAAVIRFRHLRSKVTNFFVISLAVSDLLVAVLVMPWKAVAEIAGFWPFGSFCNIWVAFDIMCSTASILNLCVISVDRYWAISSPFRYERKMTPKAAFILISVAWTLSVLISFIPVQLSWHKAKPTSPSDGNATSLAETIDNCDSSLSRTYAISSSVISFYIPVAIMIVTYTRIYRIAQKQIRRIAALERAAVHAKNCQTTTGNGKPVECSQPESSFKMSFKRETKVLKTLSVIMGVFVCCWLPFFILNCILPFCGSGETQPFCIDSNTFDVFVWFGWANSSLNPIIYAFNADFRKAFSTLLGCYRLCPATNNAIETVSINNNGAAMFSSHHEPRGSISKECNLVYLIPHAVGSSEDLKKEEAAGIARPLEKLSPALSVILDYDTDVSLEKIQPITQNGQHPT
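Agonism was scored from calcium flux recorded over 180 s (1 read/s) after pintool compound addition, following a 10-cycle baseline. Cells were inducible force-coupled HEK293 TREx D1, plated overnight at 30 C and loaded with no-wash calcium dye.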
Chronic BCR inh – blocks chronic active B-cell receptor signaling | ABC-DLBCL IkBa-CBG/CBR reporter, luminescence ratio, 4 h | Potency, µM (highest dose often 46.1 µM), for the others: top-dose activity change, negative = inhibition, usual class: inhibitors | 340,000 compounds, 0.05% hits | AID 493014; active = well fitted inhibition curve with a large enough effect in the signal ratio, with a control signal flat, not every such curve was filed as active; inconclusive = small, poorly fitted or top-dose-only effect, or effect the other way, or a change in a side signal; the % refers to the signal ratio;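 also: potency is read from the fitted curve at half-maximal effect; plate controls were basal doxycycline-induced cells for no effect and cells given 10 µM MG132 for full effect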
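Compounds up to 46 uM were incubated four hours with TMD8 cells whose green CBG68 luciferase is fused to IkappaBalpha; red CBR luminescence normalised the signal, and concentration-effect curves were fitted to fusion, red and ratio data.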
D1 potentiator – enhances dopamine response at the human D1 receptor | P21728 | HEK293 TREx D1 cells, calcium flux, dopamine EC20 potentiation | 360,000 compounds, 0.036% hits | potentiation, % at 10 µM; in the data active = potentiation above about 30%; also: 0% is about no effect
D1 antag – blocks dopamine activation of the human D1 receptor; P21728; HEK293 TREx D1 cells, calcium flux, dopamine EC80; active compounds read low; activity change, negative = inhibition, % at 10 µM; 360,000 compounds, 3.2% hits; in the data active = activity change below about -30%; also: % is scaled to controls: 0 for no effect and ±100 for the full control effect
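Tetracycline-induced HEK293 Trex D1 cells, force-coupled to calcium, dye-loaded; compounds added and read 180 s, then EC80 dopamine added and calcium flux tracked kinetically another 180 s.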
DRD3 agonist – activates the human D3 dopamine receptor. P35462. D3R DiscoveRx beta-arrestin cells, luminescence, 90 min. max activation, %. 410,000 compounds, 0.58% hits. AID 652048; in the data active = max activation above about 30%; also: 0% is about no effect
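Agonist-mode cell screen: cells plated at 1500/well and incubated overnight at 37 °C, then exposed to library compounds for 90 min at 37 °C. Detection reagent was added for 30–60 min at room temperature, and luminescence was read.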
* hit, by the source's call; u = inconclusive; x = not tested or not shown; ! = not confirmed by another sample.

SMILES	DRD3 antagonist	D1 agonist	Chronic BCR inh	D1 potentiator	D1 antag	DRD3 agonist
O=C(c1ccc(Cl)cc1)N1CCN(CCOc2ccccc2)CC1	-5	2	0%	-4	-9	84*
COc1ccc(-c2cc(C(=O)Nc3sc4c(c3C#N)CCCC4)c3ccccc3n2)cc1	u	0	-7%	-3	-14	-31
C[C@H]1CCCCO[C@H](CN(C)Cc2ccccc2)[C@@H](C)CN([C@@H](C)CO)C(=O)c2cc(NC(=O)CCC(F)(F)F)ccc2O1	-21	x	x	x	x	-8
CCN(CC)c1ccc(NC(=O)c2cc(CN3CCCC3)on2)c(C)c1	x	6	x	4	16	-14
N#CC1(CCCN2CCCCC2)c2ccccc2CCc2ccccc21	-93*	x	x	x	x	-24
COc1ccc(OC)c(/C=C/C(=O)N2C(=O)c3cccc(N)c3C2=O)c1	-65*	0	-12%	1	-11	2
Cc1cc(C)cc(OCC2CNC(=O)O2)c1 (stereo not given)	14	x	x	x	x	83*!
COc1ccccc1-c1cc(C(=O)N/N=C/c2ccc(C)s2)c2ccccc2n1	-22	7	u	5	3	2
Cc1ccc([N+](=O)[O-])cc1NC(=O)CN1CCCCC1	-78*	-2	-6%	-3	14	-3
CCc1cccc(NC(=O)Cn2c(-c3ccc(F)cc3)cc(C(C)=O)c2C)c1	x	0	19%	-9	-1	2
COc1cccc(C2CC(OCCF)=CC(=O)O2)c1 (stereo not given)	0	x	x	x	x	-6
CC1(C(=O)NS(=O)(=O)c2ccc(F)cc2F)CCN1C(=O)C1(c2ccc(Cl)cc2)CC1 (stereo not given)	38	x	x	x	x	2
CCN1C(=O)C(=Cc2cccc(OC)c2Oc2ccc([N+](=O)[O-])cc2[N+](=O)[O-])SC1=S	-70*	0	5%	2	10	-27
CC(=O)c1cccc(NC(=O)COC(=O)c2ccc(S(C)(=O)=O)c([N+](=O)[O-])c2)c1	u	2	u	0	-34*	-17
Cc1ccccc1CN1CCN(Cc2ccc3cccc(F)c3n2)CC1CCO (stereo not given)	u	2	-3%	-1	-2	-22
CCN(C(=O)C1CCC(CNS(=O)(=O)c2cccc3nsnc23)CC1)c1ccccc1 (stereo not given)	x	5	x	-3	-18	9
COc1ccc(/C=N/OCC(=O)Nc2cc(C)on2)cc1OC	18	2	u	4	2	30*
N#CCN=C(c1ccccc1)c1ccccc1	11	-1	-6%	2	-47*	12
COc1ccc(/C=C/C(=O)Nc2ccccc2C(=O)O)cc1	4	0	u	-11	14	-1
Cc1ccc(NC(=O)C(=O)NCC(c2cccnc2)N2CCN(Cc3ccccc3)CC2)cc1Cl (stereo not given)	x	0	x	-1	-17	-11
COc1ccc(S(=O)(=O)NCC(c2ccc(F)cc2)N2CCOCC2)cc1Br (stereo not given)	19	1	-14%	-8	-19	4
Cc1cc(C)n(S(=O)(=O)c2cc(C)c(C)cc2C)n1	12	1	1%	-12	-31*	-3
COC(=O)c1nc(NC(=O)c2ccc(Br)cc2)n[nH]1	-8	0	x	-3	1	5
CCCOc1ccc(OCCNC2CCCC2)cc1	-10	3	2%	9	-22	-10
CC(=O)Nc1ccc(NC2=C(Cl)C(=O)c3ccccc3C2=O)cc1	-102*	4	-1%	-10	-58*	-13
SMILES	DRD3 antagonist	D1 agonist	Chronic BCR inh	D1 potentiator	D1 antag	DRD3 agonist
COc1cc2c(cc1OC)C(c1cc(Br)ccc1F)N(C(=O)CCl)CC2 (stereo not given)	-87*	6	u	1	6	-2
CC(NC(=O)/C(C#N)=C/c1ccc(C(=O)O)cc1)c1ccccc1 (stereo not given)	-14	14	2%	-3	5	-5
CCc1ccc(CN2CCCC(CNC(=O)c3cc(OC)cc(OC)c3)C2)cc1 (stereo not given)	-18	9	-1%	0	-37*	-17
O=c1[nH]c(=O)c2[nH]c(=O)[nH]c2[nH]1	x	x	x	x	x	-25
CCN1CCCC1CNC(=O)c1[nH]c2ccc(OC)cc2c1C (stereo not given)	-61*	4	u	-7	-15	-15
COc1ccc(C(CNC(=O)COc2ccccc2)N2CCCCC2)cc1 (stereo not given)	-116*	0	1%	2	3	-29
O=C(Cc1cccs1)N1CCN(c2nc(-c3ccc(Cl)cc3)cs2)CC1	53	3	0%	-1	2	36*
Cc1cccc(NC(=O)Cn2c(=O)n(Cc3ccc4c(c3)OCO4)c(=O)c3oc4ccccc4c32)c1C	x	1	x	-4	0	9
Cc1ccc2nc(NC(=O)[C@H](C)N3C(=O)C4CC=CCC4C3=O)sc2c1 (stereo not given in full)	19	4	u	5	-1	-5
O=C(CCc1nc2ccccc2s1)OCC(=O)c1ccccc1	-5	2	u	-6	-1	-2
COc1cc(C(C)=O)ccc1OCC(O)CN1CCN(c2ccc(C)c(C)c2)CC1 (stereo not given)	-52*	2	-3%	-30	-24	-8
Clc1ccc(C2=Nn3c(nnc3-c3cc(-c4ccccc4)n[nH]3)SC2)cc1	u	-1	5.2µM*	5	13	1
CCOC(=O)c1c(-c2cccs2)csc1NC(=O)CC(C)C	-1	4	11%	4	3	-2
COc1cccc(NC(=O)c2nnn(Cc3cccc(C(F)(F)F)c3)c2N)c1	x	63*	x	-4	-7	-11
COc1ccc(N=CC2=C(O)c3ccccc3C2=O)c(OC)c1	-58*	3	-1%	-2	-1	-4
CCN1CCc2[nH]c3ccccc3c2C1	u	5	-3%	3	-3	-20
COc1ccc(N(C)C(=O)c2cc(S(=O)(=O)N3CCc4ccccc43)cn2C)c(OC)c1	x	0	x	-4	-55*	1
Clc1ccc(CCNC(c2nnc(-c3ccccc3)o2)c2ccccc2Cl)cc1 (stereo not given)	x	69*	x	7	-10	-14
CN(Cc1ccccc1)C(=O)[C@@H]1CCCN1C(=O)[C@@H]1CCCN1C(=O)c1cccs1	18	x	x	x	x	1
O=C(O)CSc1nnc(CSc2nc3ccccc3s2)n1-c1ccccc1	-2	2	11%	-7	25	2
